Laboratory results: PubChem BioAssay (NCATS)
Inconclusive results are not listed. Entries that show only a call come without a potency. The source made the active and inactive calls. Unless noted, the call rests on the fitted dose curve; in most records, active means well fitted curve in either direction with a large enough effect (not every such curve was filed as active); inconclusive means small, poorly fitted or top-dose-only effect, or another doubt; inactive means flat fitted curve, though single readings scatter.

What was measured:
[1] = AP1 Signaling Pathway (AID 357);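 further: ME-180 reporter cells stimulated with EGF at its EC50 level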
Outline: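 Titration-series screen for positive or negative modulators of EC50 EGF-induced signaling in ME-180 cells carrying an AP-1-driven beta-lactamase reporter. After 5 hours at 37 degrees Celsius, CCF4 460nm/530nm emission ratio gave %Activity; AC50 values derived.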

[2] = target: Cytochrome P450 1A2 (Homo sapiens) (UniProt P05177); experiment: p450-cyp1a2 (AID 410; calls by dose curve; further: potency means the concentration at half of the fitted maximal effect)
Sequence of Cytochrome P450 1A2 (Homo sapiens) (P05177 whole entry, looked up): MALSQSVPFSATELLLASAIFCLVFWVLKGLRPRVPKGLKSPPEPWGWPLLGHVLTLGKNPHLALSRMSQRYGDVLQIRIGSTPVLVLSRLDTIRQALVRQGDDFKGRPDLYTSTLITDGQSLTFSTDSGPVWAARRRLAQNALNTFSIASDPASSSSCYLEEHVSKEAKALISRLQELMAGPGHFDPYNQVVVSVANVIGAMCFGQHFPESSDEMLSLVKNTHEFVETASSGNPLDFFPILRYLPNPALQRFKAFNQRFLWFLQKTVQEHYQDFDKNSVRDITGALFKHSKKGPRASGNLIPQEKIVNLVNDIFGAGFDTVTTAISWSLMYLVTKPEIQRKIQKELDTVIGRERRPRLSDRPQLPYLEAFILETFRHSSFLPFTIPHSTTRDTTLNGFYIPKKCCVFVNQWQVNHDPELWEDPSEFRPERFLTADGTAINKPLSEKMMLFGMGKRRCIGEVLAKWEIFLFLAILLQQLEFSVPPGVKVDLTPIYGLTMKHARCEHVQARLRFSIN
Outline: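 Luminescent demethylation readout: Luciferin-ME (100uM, equal to Km) turned over by 20nM CYP1A2 for 60 min at room temperature after NADPH regeneration addition, following 10 min compound preincubation. Normalization used 57 uM furafylline as full inhibition.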

[3] = NFAT Signaling Pathway (AID 444); conditions: Jurkat NFAT-bla M1, carbachol, beta-lactamase ratio, 5 h;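 further: carbachol stimulus at about its EC50 of 1 µM final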
Outline: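 Jurkat cells with NFAT-driven β-lactamase reporter and co-expressed M1 receptor, stimulated with carbachol (final 1 uM, ~EC50), compound titration, 5 h at 37 °C. CCF4 loaded 1 h at RT; 460/530 nm ratio gave %activity and AC50.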

[4] = Stat Signaling Pathway (AID 446);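 further: ME-180 cervical cancer cells given 40 pM IL-6 alongside compound; SIE-controlled beta-lactamase reporter measured as 460/530 nm FRET emission ratio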
Outline: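 Overnight-plated ME-180 cells bearing a STAT Inducible Element beta-lactamase reporter; 5 h co-exposure to compound and 40 pM IL-6; values normalized to 300 pM IL-6 and 125 nM JAK inhibitor controls.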

[5] = target: Mitogen-activated protein kinase 10 (Mus musculus) (UniProt Q61831); experiment: JNK3 AlphaScreen Assay (AID 530);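 further: kinase came from lysate of stimulated human HepG2 cells; signal reports phosphorylation of biotinylated GST-cJun 1-79 at Ser73 with 10 µM ATP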
Outline: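 Activity was read by AlphaScreen after JNK3-containing HepG2 lysate (cytokine pre-activated) phosphorylated biotinylated GST-cJun with 10 uM ATP at room temperature. Phospho-Ser73 cJun antibody with Protein-A acceptor beads provided detection.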

[6] = target: 3',5'-cyclic-AMP phosphodiesterase 4B (Homo sapiens) (UniProt Q07343); experiment: qHTS Assay for Inhibitors of PDE-IV (AID 607; active means well fitted activation curve with a large enough effect in the main read-out, with a control signal flat, not every such curve was filed as active)
Sequence of 3',5'-cyclic-AMP phosphodiesterase 4B (Homo sapiens) (Q07343 whole entry, looked up): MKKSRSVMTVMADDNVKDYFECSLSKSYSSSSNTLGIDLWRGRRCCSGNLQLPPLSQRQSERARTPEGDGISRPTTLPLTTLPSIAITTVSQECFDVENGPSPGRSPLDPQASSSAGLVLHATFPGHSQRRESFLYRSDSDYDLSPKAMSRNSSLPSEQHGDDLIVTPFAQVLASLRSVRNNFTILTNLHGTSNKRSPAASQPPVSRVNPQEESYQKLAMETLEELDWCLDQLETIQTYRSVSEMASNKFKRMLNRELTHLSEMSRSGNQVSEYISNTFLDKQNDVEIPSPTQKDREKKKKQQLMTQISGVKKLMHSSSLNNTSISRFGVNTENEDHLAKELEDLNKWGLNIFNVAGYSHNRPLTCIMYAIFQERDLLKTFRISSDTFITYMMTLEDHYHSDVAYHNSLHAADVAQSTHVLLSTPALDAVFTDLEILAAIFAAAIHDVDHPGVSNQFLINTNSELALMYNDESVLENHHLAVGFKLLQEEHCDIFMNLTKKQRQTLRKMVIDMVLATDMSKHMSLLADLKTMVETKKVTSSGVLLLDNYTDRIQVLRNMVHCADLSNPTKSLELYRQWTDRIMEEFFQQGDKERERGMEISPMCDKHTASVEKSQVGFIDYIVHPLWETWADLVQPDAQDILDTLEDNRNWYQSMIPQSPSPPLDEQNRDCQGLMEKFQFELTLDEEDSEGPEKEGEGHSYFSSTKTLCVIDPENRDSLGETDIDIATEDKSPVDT
Outline: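 Live HEK293 cells with a modified cyclic nucleotide-gated (CNG) channel report intracellular cAMP via membrane-potential dye fluorescence (ex 535/em 590 nm). Endogenous PDE-IV was targeted. Compounds were tested at up to 22.9 uM final; RO 20-1724 100 uM served as control.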

[7] = target: Cytochrome P450 2D6 (Homo sapiens) (UniProt P10635); experiment: qHTS Assay for Inhibitors and Substrates of Cytochrome P450 2D6 (AID 891; active means well fitted curve in the direction sought with a large enough effect; an effect the other way counts as inactive or inconclusive; further: nearly all actives have a fitted effect of over 60% in size; further: potency means the concentration at half of the fitted maximal effect;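 on activity change, negative = inhibition: luciferin methyl ether substrate demethylated by CYP2D6 with NADPH regeneration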)
Sequence of Cytochrome P450 2D6 (Homo sapiens) (P10635 whole entry, looked up): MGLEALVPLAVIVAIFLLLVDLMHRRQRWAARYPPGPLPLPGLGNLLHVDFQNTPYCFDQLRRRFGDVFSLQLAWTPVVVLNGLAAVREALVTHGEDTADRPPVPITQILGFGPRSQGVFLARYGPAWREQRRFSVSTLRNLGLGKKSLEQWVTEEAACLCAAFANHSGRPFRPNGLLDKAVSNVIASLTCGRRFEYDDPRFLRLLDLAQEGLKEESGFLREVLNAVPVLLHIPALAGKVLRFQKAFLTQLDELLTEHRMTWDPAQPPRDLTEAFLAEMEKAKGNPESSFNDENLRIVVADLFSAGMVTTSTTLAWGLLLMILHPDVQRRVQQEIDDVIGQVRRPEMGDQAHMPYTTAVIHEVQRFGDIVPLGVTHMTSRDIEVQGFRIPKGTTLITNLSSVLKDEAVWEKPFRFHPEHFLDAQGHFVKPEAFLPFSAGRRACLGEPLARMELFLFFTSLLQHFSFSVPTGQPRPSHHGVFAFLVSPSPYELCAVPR
Outline: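 Luminescent read-out of luciferin formed by 5 nM human CYP2D6 demethylating 30 uM Luciferin-ME EGE (Km level) over 60 min at room temperature after NADPH regeneration addition. Data normalized to full inhibition by 1.43 uM quinidine.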

[8] = qHTS Assay for Lipid Storage Modulators (AID 1519; calls by dose curve); conditions: Drosophila S3 cells, BODIPY lipid droplet/cell ratio, laser cytometry, cells loaded with oleic acid; for activity change, negative = inhibition: at 25.7 µM (top of the series)
Outline: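 Cells seeded at 5,000 per well were treated with compounds over a concentration series and loaded with oleic acid (400 uM, as added). Lipid droplet fluorescence (488 nm excitation, 500-530 nm channel) was read by laser-scanning cytometry and normalized to 20 uM Triacsin C.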

[9] = target: Ubiquitin carboxyl-terminal hydrolase 1 (Homo sapiens) (UniProt O94782); experiment: Inhibitors of USP1/UAF1: Pilot qHTS (AID 504865; active means well fitted curve in the direction sought with a large enough effect; an effect the other way counts as inactive or inconclusive;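 further: rhodamine fluorescence freed from ubiquitin-rhodamine substrate followed over time; top concentration of the series differs between compounds; nearly all actives have a fitted effect of over 35% in size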)
Sequence of Ubiquitin carboxyl-terminal hydrolase 1 (Homo sapiens) (O94782 whole entry, looked up): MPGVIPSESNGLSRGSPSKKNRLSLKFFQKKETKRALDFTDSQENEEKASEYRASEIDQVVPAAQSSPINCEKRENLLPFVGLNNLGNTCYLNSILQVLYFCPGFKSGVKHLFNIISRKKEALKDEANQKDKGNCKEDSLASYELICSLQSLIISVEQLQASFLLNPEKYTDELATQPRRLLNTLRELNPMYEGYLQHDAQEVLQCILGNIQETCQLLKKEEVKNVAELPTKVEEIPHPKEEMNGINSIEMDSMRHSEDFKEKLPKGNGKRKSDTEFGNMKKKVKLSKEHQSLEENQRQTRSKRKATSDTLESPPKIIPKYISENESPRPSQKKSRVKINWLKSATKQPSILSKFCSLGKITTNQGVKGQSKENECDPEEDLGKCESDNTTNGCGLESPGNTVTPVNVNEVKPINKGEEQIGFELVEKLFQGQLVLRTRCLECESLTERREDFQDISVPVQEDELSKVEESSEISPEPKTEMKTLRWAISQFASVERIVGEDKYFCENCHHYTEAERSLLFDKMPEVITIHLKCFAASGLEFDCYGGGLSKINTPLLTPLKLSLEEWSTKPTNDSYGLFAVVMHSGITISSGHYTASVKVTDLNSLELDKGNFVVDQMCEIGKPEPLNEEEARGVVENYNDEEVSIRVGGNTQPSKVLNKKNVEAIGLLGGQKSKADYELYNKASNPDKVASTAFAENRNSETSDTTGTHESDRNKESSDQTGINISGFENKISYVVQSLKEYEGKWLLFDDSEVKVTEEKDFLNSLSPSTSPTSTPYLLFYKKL
Outline: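 Kinetic fluorescence assay: 1nM USP1/UAF1, 15 min compound preincubation, then 150nM Ub-Rho; 480/540 nm.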

[10] = target: Glucocorticoid receptor (Homo sapiens) (UniProt P04150); experiment: GR-GFP Redistribution (AID 450;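 active means compounds whose dose series gives a full or clear partial fitted curve of increased nuclear translocation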; further: potency means the concentration at half of the fitted maximal effect); conditions: U2OS GR-GFP nuclear translocation, laser cytometry, 2 h
Sequence of Glucocorticoid receptor (Homo sapiens) (P04150 whole entry, looked up, the tested form may be a part): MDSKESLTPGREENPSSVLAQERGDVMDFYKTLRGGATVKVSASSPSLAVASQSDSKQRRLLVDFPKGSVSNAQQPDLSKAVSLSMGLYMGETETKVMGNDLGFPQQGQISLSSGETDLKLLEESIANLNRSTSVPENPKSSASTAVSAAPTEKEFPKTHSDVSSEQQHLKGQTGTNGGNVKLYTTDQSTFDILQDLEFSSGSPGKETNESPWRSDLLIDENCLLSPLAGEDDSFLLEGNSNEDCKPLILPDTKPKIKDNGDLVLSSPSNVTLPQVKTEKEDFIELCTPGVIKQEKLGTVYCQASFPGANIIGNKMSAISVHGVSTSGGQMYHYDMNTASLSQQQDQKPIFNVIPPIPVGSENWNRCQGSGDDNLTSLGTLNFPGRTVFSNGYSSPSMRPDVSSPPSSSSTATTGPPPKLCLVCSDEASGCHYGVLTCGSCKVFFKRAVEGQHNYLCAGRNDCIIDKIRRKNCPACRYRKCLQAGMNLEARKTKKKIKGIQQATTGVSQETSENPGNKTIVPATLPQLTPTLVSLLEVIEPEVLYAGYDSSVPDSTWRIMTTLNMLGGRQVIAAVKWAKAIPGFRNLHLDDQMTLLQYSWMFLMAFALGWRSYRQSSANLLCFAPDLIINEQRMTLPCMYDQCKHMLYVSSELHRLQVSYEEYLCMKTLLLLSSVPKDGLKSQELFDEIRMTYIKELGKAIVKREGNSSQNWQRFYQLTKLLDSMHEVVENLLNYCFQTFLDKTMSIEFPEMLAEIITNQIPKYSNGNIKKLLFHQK

[11] = target: Glucocorticoid receptor (Homo sapiens) (UniProt P04150); experiment: GR-EFC Redistribution (AID 451; calls by dose curve; further: potency means the concentration at half of the fitted maximal effect); conditions: CHO-K1 GR-EFC translocation, beta-gal luminescence, 2 h
Outline: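 CHO-K1 cells expressing nuclear EA and GR-ED fragments of b-gal; compounds titrated up to 46 uM final, 2 h at 37 C. GR nuclear translocation read as complemented b-gal luminescence after 1 h RT detection.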

[12] = target: ATP-dependent 6-phosphofructokinase (Trypanosoma brucei brucei) (UniProt O15648); experiment: qHTS Assay to Find Inhibitors of T. brucei phosphofructokinase: hit validation (AID 492961; active means well fitted curve in the direction sought with a large enough effect; an effect the other way counts as inactive or inconclusive;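 further: luminescence reports ADP formed as PFK phosphorylates fructose-6-phosphate with ATP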)
Sequence of ATP-dependent 6-phosphofructokinase (Trypanosoma brucei brucei) (O15648 whole entry, looked up): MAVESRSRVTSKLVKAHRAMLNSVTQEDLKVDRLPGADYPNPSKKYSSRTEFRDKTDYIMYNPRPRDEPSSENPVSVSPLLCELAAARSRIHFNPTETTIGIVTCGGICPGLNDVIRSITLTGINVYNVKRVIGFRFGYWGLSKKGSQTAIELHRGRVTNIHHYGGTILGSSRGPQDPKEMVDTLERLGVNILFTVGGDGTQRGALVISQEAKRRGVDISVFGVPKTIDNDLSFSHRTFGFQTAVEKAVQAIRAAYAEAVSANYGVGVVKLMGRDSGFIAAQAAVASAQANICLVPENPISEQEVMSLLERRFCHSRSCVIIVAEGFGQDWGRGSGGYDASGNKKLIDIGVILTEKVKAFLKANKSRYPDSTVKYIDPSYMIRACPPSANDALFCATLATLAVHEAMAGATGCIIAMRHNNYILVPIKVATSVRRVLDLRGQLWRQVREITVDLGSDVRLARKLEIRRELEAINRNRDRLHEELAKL
Outline: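 Inhibition of parasite PFK is measured as reduced ADP formation, quantified via luciferase after ATP depletion. Assay used 0.1 mM ATP, 0.5 mM F6P, 1.25 nM enzyme, 45 min incubation.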

[13] = qHTS profiling for inhibitors of Plasmodium falciparum proliferation (AID 504749; active means well fitted curve in the direction sought with a large enough effect; an effect the other way counts as inactive or inconclusive; further: nearly all actives have a fitted effect of over 60% in size); conditions: P. falciparum in erythrocytes, SYBR Green DNA, 72 h, at 12.8 µM (top of the series)
Outline: (§1)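 Each compound contacts P. falciparum-infected red blood cells for 72 h at 37 C; lysis buffer (Tris, EDTA, saponin, Triton X, SYBR Green I) is added and fluorescence measured next morning; values normalized to controls.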

CP203 = experiment: as above; conditions: P. falciparum in erythrocytes, SYBR Green DNA, 72 h; series mostly up to 28.7 µM
Outline: as §1

CP215 = experiment: as above; conditions: P. falciparum in erythrocytes, SYBR Green DNA, 72 h; series mostly up to 28.7 µM
Outline: as §1

CP262 = experiment: as above; conditions: P. falciparum in erythrocytes, SYBR Green DNA, 72 h; series mostly up to 28.7 µM
Outline: as §1

CP268 = experiment: as above; conditions: P. falciparum in erythrocytes, SYBR Green DNA, 72 h; series mostly up to 28.7 µM
Outline: as §1

CP297 = experiment: as above; conditions: P. falciparum in erythrocytes, SYBR Green DNA, 72 h; series mostly up to 28.7 µM
Outline: as §1

[14] = target: Cytochrome P450 3A4 (Homo sapiens) (UniProt P08684); experiment: qHTS Assay for Activators of Cytochrome P450 3A4 (AID 885; active means well fitted curve in the direction sought with a large enough effect; an effect the other way counts as inactive or inconclusive; further: nearly all actives have a fitted effect of over 65% in size)
Sequence of Cytochrome P450 3A4 (Homo sapiens) (P08684 whole entry, looked up): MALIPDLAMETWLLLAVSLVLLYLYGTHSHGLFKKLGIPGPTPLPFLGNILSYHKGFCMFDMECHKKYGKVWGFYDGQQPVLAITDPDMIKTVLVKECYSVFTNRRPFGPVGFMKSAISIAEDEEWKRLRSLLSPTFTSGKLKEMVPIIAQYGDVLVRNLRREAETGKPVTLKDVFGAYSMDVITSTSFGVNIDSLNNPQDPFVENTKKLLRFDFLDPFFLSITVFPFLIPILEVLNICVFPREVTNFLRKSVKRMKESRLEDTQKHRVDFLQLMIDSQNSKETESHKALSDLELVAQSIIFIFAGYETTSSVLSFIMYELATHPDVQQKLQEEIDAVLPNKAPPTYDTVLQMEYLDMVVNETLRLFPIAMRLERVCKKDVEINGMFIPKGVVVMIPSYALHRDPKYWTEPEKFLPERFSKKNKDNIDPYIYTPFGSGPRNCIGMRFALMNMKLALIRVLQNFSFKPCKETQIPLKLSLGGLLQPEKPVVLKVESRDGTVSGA
Outline: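 Using 20nM recombinant human CYP3A4 in potassium phosphate (200mM), substrate Luciferin-PPXE at 25uM, luminescent luciferin detection followed a 60-min RT NADPH reaction; data scaled to 57 uM ketoconazole.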

[15] = measured here: cell count channel max response
[16] = measured here: lipid channel max response

CCC[C@@](C)(COC(N)=O)COC(=O)NC(C)C
outcome [1]: inactive | Potency [2]: inactive | activity change, negative = inhibition ([3]; at 17.2 µM (top of the series)): -5.77% (inactive) | activity change, negative = inhibition ([3]; at 38 µM (top of the series)): -2.28% (inactive) | outcome [4]: inactive | outcome [5]: inactive | Potency [6]: inactive | Potency [7]: inactive | activity change, negative = inhibition [8]: -3.74% (inactive) | max response [8, 15]: 10.2% | max response [8, 16]: 7.74% | Potency [9]: inactive

CCN1C[C@@]2(COC)[C@H]3[C@@H](OC)[C@H]4C1[C@@]3([C@H](OC)C[C@@H]2O)[C@H]1C[C@@]2(O)[C@@H](OC(=O)c3ccccc3)[C@@H]1[C@@]4(OC(C)=O)[C@H](O)[C@@H]2OC
outcome [1]: inactive | Potency [2]: inactive | activity change, negative = inhibition ([3]; at 17.2 µM (top of the series)): -22.7% (inactive) | outcome [4]: inactive | outcome [5]: inactive | Potency [6]: inactive | activity change, negative = inhibition [8]: -1.64% (inactive) | max response [8, 15]: -0.297% | max response [8, 16]: -0.649%

CN(C)C(=O)Oc1cc(OC(=O)N(C)C)cc([C@@H](O)CNC(C)(C)C)c1
outcome [1]: inactive | Potency [2]: inactive | activity change, negative = inhibition ([3]; at 17.2 µM (top of the series)): -23.9% (inactive) | outcome [4]: inactive | Potency [10]: > 20.6 µM (inactive) | Potency [11]: > 20.6 µM (inactive) | outcome [5]: inactive | Potency [6]: inactive | Potency [7]: 7.94 µM (active) | activity change, negative = inhibition [8]: -0.844% (inactive) | max response [8, 15]: 2.58% | max response [8, 16]: 0.267% | Potency [12]: inactive | Potency [9]: inactive | activity, negative = inhibition ([13]; parasite line A): 1.47% (inactive) | activity, negative = inhibition ([13]; parasite line B): -2.95% (inactive) | Potency (CP203): inactive | Potency (CP215): inactive | Potency (CP262): inactive | Potency (CP268): inactive | Potency (CP297): inactive

CN1C(=O)CCS(=O)(=O)[C@@H]1c1ccc(Cl)cc1
outcome [1]: inactive | Potency [2]: inactive | activity change, negative = inhibition ([3]; at 17.2 µM (top of the series)): 1.85% (inactive) | outcome [4]: inactive | Potency [10]: > 20.6 µM (inactive) | outcome [5]: inactive | Potency [6]: inactive | activity change, negative = inhibition [8]: -0.668% (inactive) | max response [8, 15]: -4.45% | max response [8, 16]: -4.68%

CC(C)C[C@H]1C(=O)N2CCC[C@@H]2[C@@]2(O)O[C@](NC(=O)[C@@H]3C=C4c5cccc6[nH]cc(c56)C[C@@H]4N(C)C3)(C(C)C)C(=O)N12
outcome [1]: inactive | Potency [2]: 12.6 µM (active) | activity change, negative = inhibition ([3]; at 17.2 µM (top of the series)): -19.6% (inactive) | outcome [4]: inactive | Potency [10]: > 20.6 µM (inactive) | outcome [5]: inactive | Potency [6]: inactive | Potency [14]: inactive | activity change, negative = inhibition [8]: 1.16% (inactive) | max response [8, 15]: -5.41% | max response [8, 16]: -4.79%

COc1cc2c3cc1Oc1cc(ccc1O)C[C@@H]1c4c(cc(OC)c(O)c4Oc4cccc(c4)C[C@H]3N(C)CC2)CC[N+]1(C)C
outcome [1]: inactive | Potency [2]: inactive | activity change, negative = inhibition ([3]; at 17.2 µM (top of the series)): -7.53% (inactive) | outcome [4]: inactive | Potency [10]: > 20.6 µM (inactive) | Potency [11]: > 20.6 µM (inactive) | outcome [5]: inactive | Potency [6]: inactive | activity change, negative = inhibition [8]: 0.776% (inactive) | max response [8, 15]: 15.7% | max response [8, 16]: 13.7% | Potency [9]: inactive

CC(=O)OCC(=O)[C@@H]1CC[C@H]2[C@H]3CC[C@H]4C[C@@H](O)CC[C@]4(C)[C@@H]3C(=O)C[C@@]12C
outcome [1]: inactive | Potency [2]: inactive | outcome [4]: inactive | Potency [10]: > 20.6 µM (inactive) | Potency [11]: > 20.6 µM (inactive) | outcome [5]: inactive | Potency [6]: inactive | activity change, negative = inhibition [8]: -5.39% (inactive) | max response [8, 15]: -23.1% | max response [8, 16]: -26.2% | Potency [12]: inactive | Potency [9]: inactive | activity, negative = inhibition ([13]; parasite line A): 5.9% (inactive) | activity, negative = inhibition ([13]; parasite line B): 17.2% (inactive) | Potency (CP203): inactive | Potency (CP215): inactive | Potency (CP262): inactive | Potency (CP268): inactive | Potency (CP297): inactive
